Assay results reported in PubChem BioAssay (Tox21).
Results filed as inconclusive are left out. Active and inactive are the calls of the source. Unless noted, the call rests on the fitted dose curve; in most records, active means well fitted curve in the direction sought with a large enough effect in the repeat runs; inconclusive means weak or mixed curves; inactive means no such curve, though single readings can be large; an effect the other way counts as inactive or inconclusive.

Experiments:
[1] = qHTS assay to identify small molecule agonists of the peroxisome proliferator-activated receptor delta (PPARd) signaling pathway - cell viability counter screen (AID 743211); further: on the % scale 0 is the no-effect control and ±100 the full control effect; nearly all actives have a fitted effect of over 55% in size
In short: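 PPARd-bla HEK293H cells (UAS-beta-lactamase reporter) were treated with compounds for 17 h at 37 C. Viability was then read in the same wells by CellTiter-Glo luminescence after 30 min at room temperature.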

[2] = biological target: Peroxisome proliferator-activated receptor delta (Homo sapiens) (UniProt Q03181); assay: qHTS assay to identify small molecule agonists of the peroxisome proliferator-activated receptor delta (PPARd) signaling pathway (AID 743212; calls by dose curve; further: on the % scale 0 is the no-effect control and ±100 the full control effect)
Peroxisome proliferator-activated receptor delta (Homo sapiens), sequence (Q03181 whole entry, looked up): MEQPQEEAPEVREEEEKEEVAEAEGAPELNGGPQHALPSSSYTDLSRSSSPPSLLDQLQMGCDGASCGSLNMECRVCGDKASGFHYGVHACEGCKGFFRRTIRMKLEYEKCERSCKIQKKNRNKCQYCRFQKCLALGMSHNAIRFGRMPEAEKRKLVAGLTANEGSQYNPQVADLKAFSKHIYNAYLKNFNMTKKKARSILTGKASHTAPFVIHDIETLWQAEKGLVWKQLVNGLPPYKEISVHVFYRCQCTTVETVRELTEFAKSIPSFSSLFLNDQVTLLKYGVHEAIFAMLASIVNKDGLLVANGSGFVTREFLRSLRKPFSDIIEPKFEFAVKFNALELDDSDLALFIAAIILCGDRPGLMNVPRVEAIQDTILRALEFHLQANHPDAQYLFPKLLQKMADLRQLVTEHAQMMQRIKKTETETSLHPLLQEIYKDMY
In short: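 HEK293H PPARd-bla cells; 5 h preincubation 37 C/5% CO2; compound (DMSO) 37 C; LiveBLAzer B/G FRET substrate 2 h RT; fluorescence intensity.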

[3] = qHTS assay to identify small molecule antagonists of the peroxisome proliferator-activated receptor delta (PPARd) signaling pathway - cell viability counter screen (AID 743213); further: on the % scale 0 is the no-effect control and ±100 the full control effect; nearly all actives have a fitted effect of over 50% in size
In short: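 HEK293H PPARd UAS-bla cells, 5 h pre-incubation, compound + L165041 300 nM final, 17 h 37 C; B/G FRET substrate 2 h RT; then CellTiter-Glo 30 min RT, luminescence.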

[4] = biological target: Peroxisome proliferator-activated receptor delta (Homo sapiens) (UniProt Q03181); assay: qHTS assay to identify small molecule antagonists of the peroxisome proliferator-activated receptor delta (PPARd) signaling pathway (AID 743215; active means well fitted inhibition curve with a large enough effect in the signal ratio in the repeat runs, not every such curve was filed as active; the % refers to the signal ratio;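 further: cells stimulated with agonist L165041 at 300 nM final during compound exposure; series mostly up to about 62 µM; on the % scale 0 is the no-effect control and ±100 the full control effect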)
In short: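 Antagonist-mode beta-lactamase reporter screen: HEK293H cells with UAS-bla under PPARd control, stimulated by 300 nM L165041 (final) alongside test compound for 17 h at 37 C, then FRET fluorescence after 2 h substrate incubation.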

[5] = qHTS assay to identify small molecule agonists of the farnesoid-X-receptor (FXR) signaling pathway - cell viability counter screen (AID 743218); further: on the % scale 0 is the no-effect control and ±100 the full control effect; nearly all actives have a fitted effect of over 45% in size
In short: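 In GeneBLAzer FXR-UAS-bla HEK 293T cells, compounds act for 16 h at 37 C. Cell viability is then scored in the reporter wells by CellTiter-Glo, 30 min at RT, luminescence.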

[6] = qHTS assay to identify small molecule antagonists of the farnesoid-X-receptor (FXR) signaling pathway - cell viability counter screen (AID 743221; active means well fitted cell-killing curve with a large enough effect in the repeat runs, not every such curve was filed as active; further: on the % scale 0 is the no-effect control and ±100 the full control effect; nearly all actives have a fitted effect of over 50% in size)
In short: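 FXR-UAS-bla HEK 293T cells were treated with test compounds plus chenodeoxycholic acid (50 uM final) for 16 h at 37 C. Cell viability in the same wells was then read as CellTiter-Glo luminescence after 30 min at room temperature.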

[7] = biological target: Vitamin D3 receptor (Homo sapiens) (UniProt P11473); assay: qHTS assay to identify small molecule agonists of the vitamin D receptor (VDR) signaling pathway (AID 743222; calls by dose curve; further: on the % scale 0 is the no-effect control and ±100 the full control effect)
Vitamin D3 receptor (Homo sapiens), sequence (P11473 whole entry, looked up): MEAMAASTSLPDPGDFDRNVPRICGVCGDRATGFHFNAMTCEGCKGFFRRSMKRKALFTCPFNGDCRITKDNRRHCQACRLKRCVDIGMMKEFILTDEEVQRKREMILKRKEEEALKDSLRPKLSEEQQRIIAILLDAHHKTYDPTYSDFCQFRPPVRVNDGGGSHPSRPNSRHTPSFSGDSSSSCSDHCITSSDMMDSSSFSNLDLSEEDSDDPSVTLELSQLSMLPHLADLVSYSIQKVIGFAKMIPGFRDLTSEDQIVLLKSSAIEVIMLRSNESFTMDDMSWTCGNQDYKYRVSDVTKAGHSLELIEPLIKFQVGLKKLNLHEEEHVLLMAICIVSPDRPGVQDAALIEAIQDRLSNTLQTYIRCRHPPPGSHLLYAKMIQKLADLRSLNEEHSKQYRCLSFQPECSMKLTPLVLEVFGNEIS
In short: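 Agonist activity measured in VDR-bla reporter cells. Exposure 16 h, 37C, 5% CO2; detection by B/G FRET substrate, 2 h RT.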

[8] = biological target: Vitamin D3 receptor (Homo sapiens) (UniProt P11473); assay: qHTS assay to identify small molecule antagonists of the vitamin D receptor (VDR) signaling pathway (AID 743223; active means well fitted inhibition curve with a large enough effect in the signal ratio in the repeat runs, not every such curve was filed as active; the % refers to the signal ratio; further: on the % scale 0 is the no-effect control and ±100 the full control effect)
In short: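 VDR-bla cells were plated, incubated 4 h at 37C, then given compound and 1alpha,25-dihydroxyvitamin D3 (3 nM final). After 16 h at 37C, LiveBLAzer B/G FRET substrate was added for 2 h at room temperature and fluorescence read.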

[9] = qHTS assay to identify small molecule agonists of the vitamin D receptor (VDR) signaling pathway - cell viability counter screen (AID 743224); further: series mostly up to about 63 µM; on the % scale 0 is the no-effect control and ±100 the full control effect; nearly all actives have a fitted effect of over 50% in size
In short: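 VDR-bla cell line, quantitative HTS format; 16 h compound incubation (37C, 5% CO2); ATP-based CellTiter-Glo luminescence measured in the reporter assay wells.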

[10] = qHTS assay to identify small molecule agonists of the NFkB signaling pathway - cell viability counter screen (AID 1159515; calls by dose curve; further: series mostly up to about 61 µM; on the % scale 0 is the no-effect control and ±100 the full control effect; nearly all actives have a fitted effect of over 55% in size)
In short: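 Viability in NFkB-bla ME-180 cells was measured by CellTiter-Glo luminescence, 30 min room temperature, in wells already treated 5 hr with compounds and read for reporter FRET.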

[11] = biological target: Nuclear receptor ROR-gamma (Homo sapiens) (UniProt P51449); assay: qHTS assay to identify small molecule antagonists of the retinoid-related orphan receptor gamma (ROR-gamma) signaling pathway (AID 1159521;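 further: CHO cells with doxycycline inducible ROR-gamma driving an RORE luciferase reporter; top concentration of the series differs between compounds; on the % scale 0 is the no-effect control and ±100 the full control effect; nearly all actives have a fitted effect of over 50% in size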)
In short: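 Tet-on RORγ CHO cells carrying a ROR response element–luciferase reporter were pretreated with compounds for 2 h, then induced with 1 uM (final) doxycycline hyclate for 16 h at 37 C. Antagonism was read as decreased ONE-Glo luminescence.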

[12] = qHTS assay to identify small molecule agonists of the AP-1 signaling pathway - cell viability counter screen (AID 1159525; calls by dose curve; further: nearly all actives have a fitted effect of over 55% in size)
In short: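 Luminescent ATP readout (Cell Titer Glo, 30 min RT), normalised to DMSO and tetra n-octyl ammonium bromide controls. Cells were ME-180 AP-1-bla in 0.5% dialyzed FBS Opti-MEM, with a 5 h, 37 °C compound exposure.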

[13] = qHTS assay to identify small molecule agonists of the AP-1 signaling pathway (AID 1159526; calls by dose curve; further: on the % scale 0 is the no-effect control and ±100 the full control effect)
[14] = biological target: Bile acid receptor (Homo sapiens) (UniProt Q96RI1); assay: qHTS assay to identify small molecule antagonists of the farnesoid-X-receptor (FXR) signaling pathway (AID 743217; active means well fitted inhibition curve with a large enough effect in the signal ratio in the repeat runs, not every such curve was filed as active; the % refers to the signal ratio; further: on the % scale 0 is the no-effect control and ±100 the full control effect)
Bile acid receptor (Homo sapiens), sequence (Q96RI1 whole entry, looked up): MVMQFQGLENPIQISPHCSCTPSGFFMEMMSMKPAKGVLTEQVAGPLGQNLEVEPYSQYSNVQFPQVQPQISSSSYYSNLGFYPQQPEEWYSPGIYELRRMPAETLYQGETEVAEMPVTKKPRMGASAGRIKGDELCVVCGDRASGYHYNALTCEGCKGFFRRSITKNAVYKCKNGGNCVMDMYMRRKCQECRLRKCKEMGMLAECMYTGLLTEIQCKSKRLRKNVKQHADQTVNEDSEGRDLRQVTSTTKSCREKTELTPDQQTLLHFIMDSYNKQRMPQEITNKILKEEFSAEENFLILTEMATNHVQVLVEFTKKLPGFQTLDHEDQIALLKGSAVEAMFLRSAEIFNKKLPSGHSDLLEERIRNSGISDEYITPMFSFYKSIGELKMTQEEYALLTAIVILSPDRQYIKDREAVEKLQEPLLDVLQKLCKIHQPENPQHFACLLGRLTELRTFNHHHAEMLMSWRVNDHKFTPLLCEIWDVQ
In short: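 Beta-lactamase reporter under UAS control in HEK 293T cells; compound exposure 16 h at 37 °C in the presence of chenodeoxycholic acid (50 uM final); signal from B/G FRET substrate after 2 h at room temperature.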

[15] = biological target: Bile acid receptor (Homo sapiens) (UniProt Q96RI1); assay: qHTS assay to identify small molecule agonists of the farnesoid-X-receptor (FXR) signaling pathway (AID 743220; active means well fitted activation curve with a large enough effect in the signal ratio in the repeat runs, not every such curve was filed as active; the % refers to the signal ratio; further: on the % scale 0 is the no-effect control and ±100 the full control effect)
In short: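 Beta-lactamase reporter under UAS control in GeneBLAzer FXR HEK 293T cells (5000/well) measured with LiveBLAzer FRET substrate after 2 h at room temperature. Compound exposure lasted 16 h at 37C.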

[16] = qHTS assay to identify small molecule antagonists of the vitamin D receptor (VDR) signaling pathway - cell viability counter screen (AID 743225)
In short: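 VDR-bla HEK 293T cells, 4 h pre-incubation at 37C, then compound plus 1-alpha,25-dihydroxyvitamin D3 (3 nM final) for 16 h. After the beta-lactamase FRET read, CellTiter-Glo was added to the same wells; luminescence after 30 min at room temperature.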

[17] = qHTS assay to identify small molecule agonists of the endoplasmic reticulum stress response signaling pathway (AID 1159516; active means well fitted activation curve with a large enough effect in the signal ratio in the repeat runs, not every such curve was filed as active; the % refers to the signal ratio; further: on the % scale 0 is the no-effect control and ±100 the full control effect)
In short: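 ER stress element reporter (bla) in HeLa. 1,500 cells/well, overnight attachment; 5 hr compound; 2 hr RT substrate; dual-emission fluorescence.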

[18] = qHTS assay to identify small molecule antagonists of the retinoid-related orphan receptor gamma (ROR-gamma) signaling pathway - cell viability counter screen (AID 1159520)
In short: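 Cytotoxicity was read from cellular ATP (CellTiter-Glo luminescence) after 16 hr at 37 C with 1 uM doxycycline induction. The inducer was added 2 hr after compound transfer to Tet-on ROR gamma CHO cells.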

[19] = qHTS assay to identify small molecule agonists of the endoplasmic reticulum stress response signaling pathway - cell viability counter screen (AID 1159517; calls by dose curve)
In short: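 HeLa cells carrying an ESRE-driven beta-lactamase reporter receive compound for 5 hr at 37 C. Cell viability is then gauged with CellTiter-Glo by luminescence, 30 min at room temperature.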

COCCc1ccc(OCC2CO2)cc1 (stereo unspecified)
inactive: outcome [1] | outcome [2] | outcome [3] | outcome [4] | Potency [5] | outcome [6] | outcome [7] | outcome [8] | Potency [9] | outcome [10] | outcome [11] | outcome [12] | outcome [13]

O=C(O)CCSSCCC(=O)O
inactive: outcome [1] | outcome [2] | outcome [3] | outcome [4] | Potency [14] | Potency [5] | Potency [15] | outcome [6] | outcome [7] | outcome [8] | Potency [9] | outcome [16] | outcome [10] | outcome [17] | outcome [18] | outcome [11] | outcome [12] | outcome [13]

NC(CO)C(=O)NNCc1ccc(O)c(O)c1O (stereo unspecified)
inactive: outcome [1] | outcome [2] | outcome [3] | outcome [4] | Potency [14] | Potency [15] | outcome [6] | outcome [7] | outcome [8] | Potency [9] | outcome [16] | outcome [10] | Potency [19] | outcome [11] | outcome [13]

NS(=O)(=O)c1ccc(NC(=O)CCC(=O)O)cc1
inactive: outcome [2] | outcome [3] | Potency [14] | Potency [5] | Potency [15] | outcome [6] | outcome [7] | Potency [9] | outcome [16] | outcome [10] | outcome [17] | Potency [19] | outcome [18] | outcome [11] | outcome [12] | outcome [13]

O=P(O)(O)OP(=O)(O)O
inactive: outcome [1] | outcome [3] | outcome [6] | outcome [7] | outcome [8] | Potency [9] | outcome [16] | outcome [10] | outcome [17] | outcome [18] | outcome [11] | outcome [12] | outcome [13]

O=C(CS(=O)Cc1ccco1)NC/C=C\COc1cc(CN2CCCCC2)ccn1 (stereo unspecified)
inactive: outcome [1] | outcome [2] | outcome [3] | outcome [4] | Potency [14] | Potency [5] | Potency [15] | outcome [6] | outcome [7] | outcome [8] | outcome [16] | outcome [10] | outcome [17] | Potency [19] | outcome [11] | outcome [12] | outcome [13]

CC(C)C(=O)OCc1cccc(OC(=O)[C@@H]2N3C(=O)[C@@H](NC(=O)Cc4ccccc4)[C@H]3SC2(C)C)c1
inactive: outcome [2] | outcome [3] | outcome [4] | Potency [5] | outcome [6] | outcome [7] | outcome [8] | Potency [9] | outcome [16] | outcome [10] | outcome [17] | Potency [19] | outcome [18] | outcome [11] | outcome [12] | outcome [13]

C=CC(OCC)OCC
inactive: outcome [1] | outcome [2] | outcome [3] | outcome [4] | outcome [6] | outcome [7] | outcome [8] | Potency [9] | outcome [16] | outcome [10] | outcome [17] | outcome [18] | outcome [11] | outcome [12] | outcome [13]

C=C1CC/C=C(\C)CC[C@@H]2[C@@H]1CC2(C)C
inactive: outcome [1] | outcome [3] | Potency [14] | Potency [5] | Potency [15] | outcome [6] | outcome [7] | outcome [8] | Potency [9] | outcome [16] | outcome [10] | outcome [17] | Potency [19] | outcome [18] | outcome [11] | outcome [12] | outcome [13]

CC(C)(C)OC(=O)c1ccc(O)cc1
inactive: outcome [2] | outcome [3] | outcome [4] | Potency [14] | Potency [5] | Potency [15] | outcome [6] | outcome [7] | Potency [9] | outcome [10] | outcome [17] | Potency [19] | outcome [11] | outcome [12] | outcome [13]

C[C@H](N)[C@H](O)c1cccc(O)c1
inactive: outcome [1] | outcome [2] | outcome [3] | outcome [4] | Potency [14] | Potency [5] | Potency [15] | outcome [6] | outcome [7] | outcome [8] | Potency [9] | outcome [16] | outcome [17] | Potency [19] | outcome [18] | outcome [11] | outcome [13]

Nc1ccc(S(=O)(=O)Nc2ccc(Cl)nn2)cc1
inactive: outcome [2] | outcome [3] | outcome [4] | Potency [14] | Potency [15] | outcome [6] | outcome [7] | outcome [8] | Potency [9] | outcome [16] | outcome [17] | outcome [18] | outcome [11] | outcome [12] | outcome [13]

Nc1cccc(O)c1
inactive: outcome [1] | outcome [3] | outcome [4] | Potency [5] | Potency [15] | outcome [6] | outcome [7] | outcome [8] | outcome [10] | outcome [17] | Potency [19] | outcome [18] | outcome [11] | outcome [12] | outcome [13]

CC(=O)Nc1ccc(S(=O)(=O)Cl)cc1
inactive: outcome [1] | outcome [2] | outcome [3] | outcome [4] | outcome [6] | outcome [7] | outcome [8] | Potency [9] | outcome [16] | outcome [10] | Potency [19] | outcome [18] | outcome [11] | outcome [12] | outcome [13]

CCCCCCCCC(=O)Cl
inactive: outcome [1] | outcome [2] | outcome [3] | outcome [4] | Potency [14] | Potency [5] | Potency [15] | outcome [6] | outcome [7] | Potency [9] | outcome [10] | Potency [19] | outcome [18] | outcome [11] | outcome [12] | outcome [13]

CC(CO)c1ccccc1 (stereo unspecified)
inactive: outcome [1] | outcome [3] | Potency [5] | outcome [6] | outcome [16] | outcome [10] | outcome [17] | Potency [19] | outcome [18] | outcome [11] | outcome [13]

N[C@@H](CCC(=O)N[C@@H](CS)C(=O)NCC(=O)O)C(=O)O
inactive: outcome [1] | outcome [3] | Potency [5] | outcome [6] | outcome [7] | outcome [8] | Potency [9] | outcome [10] | Potency [19] | activity, negative = cytotoxicity [18] 4.19% [at 19 µM] | activity change, negative = inhibition [11] -1.88% [at 19 µM] | activation [13] 1.13% [at 15.8 µM]
